Reference: the supplement of paper PMC11417369
± gives the standard deviation of the averaged measurements. The full ranking holds about 25,000 sequences; the median of “ln(normalized median fluorescence intensity)” is about 10, and the highest 2% start at about 12. Only a selection was taken, and the highest values are over-represented in it overall.

test system: PfAP2-G AP2 domain (GST-tagged); test: gcPBM binding intensity (ln(normalized median fluorescence intensity)); higher = stronger DNA binding
Method in brief: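 DNA-binding domains from P. falciparum, fused to GST and produced in E. coli, were put on an Agilent 4 × 180k double-stranded probe array for 1 h in 1× PBS holding 1% milk, 0.2 mg/ml BSA, 0.5% salmon testes DNA and 0.03% Triton X-100. Probes were primer-extended, 36 bp long and drawn from intergenic genomic regions, with negative controls included. After Alexa488 anti-GST antibody detection and a 488 nm scan, binding intensity was set as the highest Masliner-normalised natural-log median intensity across replicate spots of either probe orientation.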

Row | Sequence | gcPBM binding intensity (ln)
1 | TATTTGATAAAAAAAAGTACTAGAATTTCGCTTTTG [XGTACX_site7754] | 11.1 ± 0.7
2 | CAAACAAACGGACACACACACACACCCAAAAATGAT [CACACA_site5363] | 11.2 ± 0.69
3 | AGATATTTTTCTTAAGTACACACTAATTAGAAACTA [CACACA_site7897] | 11.3 ± 0.93
4 | AAGAAAAAACAAACATGTACACATAATTTAGTTTTT [XGTACX_site3121] | 11.4 ± 0.89
5 | ATATATATATATATATGTACACATATATTTCTTTTC [XGTACX_site3443] | 11.4 ± 0.91
6 | AGAAATATATATATATATATATATATATATATATAT [TGCATGCA_negctrl_site375] | 10 ± 0.88
7 | ACAAGTTAAAATATTACACACATATAAATATATATA [CACACA_site3132] | 9.84 ± 0.099
8 | TTATATTTTTTTGAGTGTACTTTTTGTGTAAAATTC [XGTACX_site2155] | 11.5 ± 0.84
9 | TCCCACTGTTATATTGAAAAAAAAAAAAAAAAAAAA [TGCATGCA_negctrl_site288] | 9.82 ± 0.5
10 | AAAAACGATTAATGTGTACACACATAGTTATAAACA [CACACA_site8659] | 11.7 ± 1.2
11 | CCCACGTATATTTTGTGTACATAAATAAATAAATAA [XGTACX_site4046] | 11.6 ± 0.86
12 | TTGTACTACAATCCTTTATTTATTTAAACCTGTATG [CACACA_negctrl_site428] | 11.6 ± 1.1
13 | CCCCCCCACGAACACACACACATACATACCACATAT [CACACA_site7149] | 12 ± 1
14 | ATACATATATACATACGTACTTATATACATATGTGC [XGTACX_site5268] | 10.9 ± 0.42
15 | GACATTAAAATGAAATATACATATATATGTATATAT [TGCATGCA_negctrl_site601] | 9.635 ± 0.049
16 | AAAAAATGAAAAAACTGTACGCAATTTTGTTTTTAT [XGTACX_site2299] | 11.7 ± 1.2
17 | ATATATATATAATGTGTACACACATATGTATTTATA [CACACA_site8170] | 11.7 ± 0.67
18 | TTACATATTATACGAAGTACGTACAAATACTTATAT [XGTACX_site8598] | 11.7 ± 0.81
19 | ATATTTAAAGAATAAGTGCAAAATGTAATTAATTTT [GTGCAC_site9901] | 10.065 ± 0.007

Row | Sequence | gcPBM binding intensity (ln)
20 | TGGAATAAAAAAAGGAGTACAATTAATTATTCTTAA [XGTACX_site8299] | 11.8 ± 1.3
21 | TGTTTCTAAAAAAAAGGTACACATATATATAATATA [XGTACX_site3217] | 11.4 ± 0.93
22 | AAATTATAATATAATACACACATAAAAAAAAAATCA [CACACA_site3634] | 9.975 ± 0.049
23 | TATATTAAAAAAGAGGTGCATTCGTAAGAGGTTAAA [GTGCAC_site9720] | 10.05 ± 0.064
24 | GAAATATTTGTAAAAACATGCATGGTACTTTTAAAA [TGCATGCA_site6] | 11 ± 0.7
25 | TTTTTGTTCTATATGGTGCATGTTTATATTCGTATT | 10.2 ± 0.19
26 | TAATGTATGAAATAAACACACAAGTAAGTACATAAA [CACACA_site2451] | 11.6 ± 0.98
27 | GTACAAAAAAAGTGTACACAAAGTAAGACTTTAATT [CACACA_site5068] | 11.7 ± 0.83
28 | GCATAAGAAATAAATAGTACACACATAGACACACAC [XGTACX_site3095] | 11.6 ± 0.85
29 | ATTATGATTTTATAGAACTGAACATTTACATTAAAT [GTGCAC_negctrl_site192] | 9.855 ± 0.064
30 | TATATTTTATAAAAAAGTACACATGAAAATGTATTT [XGTACX_site5889] | 11.5 ± 1.1
31 | AATAAATTCATGAATTGTACGTAATGATAACATGAA [XGTACX_site2591] | 11.3 ± 0.75
32 | GAAAGAATAAAATTTACACACATATATATATACATA [CACACA_site2250] | 9.745 ± 0.035
33 | AGTTATTTTAAATGTAGTACACAAAAGAAATATTAA [XGTACX_site4092] | 11.6 ± 0.94
34 | GAGGTCTTTTTTAATGTGCACATATATATATATATA | 10.7 ± 0.51
35 | ATATATATATATATATGTACACATAAAAAGAAAGAA [XGTACX_site1603] | 11.7 ± 1.1
36 | AAAAGAAATATTTATACACACACACTAACATATATA [CACACA_site8580] | 10.09 ± 0.035
37 | TTTAAAAATTAATTCTGTACACATTTTTATTTTATT [XGTACX_site8] | 11.5 ± 0.8
38 | AAAAATTCATTTTTATGTACGTACAAATTCTTCGTT [XGTACX_site2471] | 11.8 ± 0.87

Row | Sequence | gcPBM binding intensity (ln)
39 | ATATATATATATATATGTACATAATGCATATAATAT [XGTACX_site6142] | 11.1 ± 0.52
40 | TTTTGTTGTTGTTGTTGTACATAAATAATAAAATAT [XGTACX_site8681] | 11.3 ± 0.95
41 | ATATAAATGAATATATGTACATATATATATATATAT [XGTACX_site6361] | 11.2 ± 0.52
42 | AAATCATATTCTTATTTTATTTTTTTTATTTTTTAT [XGTACX_negctrl_site166] | 9.55 ± 0.17
43 | AATTTGAAATAAAGTAGTACAGTATATAAAAATATA [XGTACX_site128] | 11.8 ± 1.1
44 | TGACATATAAAATATTCACACACAAGTTATAGTTCT [CACACA_site9209] | 9.74 ± 0.11
45 | AAACAAAAGGAAAACATATATATATTAAATGTATAT [CACACA_negctrl_site1663] | 9.64 ± 0.33
46 | AAAAAAATAAAATATATATATATATATATATATATA [GTGCAC_negctrl_site706] | 9.96 ± 0.89
47 | CTTTATAATATTTGTTGTACACAAATATAACATATT [XGTACX_site709] | 11.6 ± 1.1
48 | AAGATACACTTAATCGCACACGAAATTATATATTTA [CACACA_site3063] | 10.1 ± 0.24
49 | ATATATTATTTCTAGTGTACATACCCATATATAATA [XGTACX_site8902] | 11.2 ± 0.69
50 | TGCCTATGACATGAATGTACATTAAAATTAAATAAA [XGTACX_site7126] | 10.8 ± 0.52
51 | TCCTTTCTTTTTTAAACATGCATATGTAATATAAAT [TGCATGCA_site979] | 10 ± 0.26
52 | TTCTTTTTAAATATACTAATTATGTATAAAACAGAA [GTGCAC_negctrl_site131] | 9.94 ± 0.23
53 | TATATATATATATATAGTACGCACACATAGTTGCAA [XGTACX_site5875] | 11.1 ± 0.67
54 | AATTTACATATATATTGTACATTTATGTATATATAT [XGTACX_site4186] | 10.7 ± 0.52
55 | TATATTAACAAAATGGTGCAATAATTTCTATATTAT [GTGCAC_site9857] | 10.1 ± 0.22
56 | ATATGTATGAAGTGTACACATATATTGTATTTTCTT [CACACA_site5503] | 11.7 ± 0.91
57 | CGCATGCAATGTTAATGTACATATATATATATATGT [XGTACX_site3316] | 11.7 ± 0.64
